# Reference: PubChem BioAssay (NCI)
# This is part of a sample that, as a whole, favours compounds with a hit. Of some 83,000 tested, about 20% had one in any assay.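 For each line, cells grew in 96-well plates with the test compound present at a single concentration for 48 hours.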 Values without a mark were called inactive. Calls of active or inactive are those of the source. Rule for the calls: active = growth percent below 10; inactive = the rest.
# Key:
# Assay in all cases: NCI-60 one-dose screen, 48 h (100 = growth as untreated, 0 = no growth, -100 = all killed)
# Conditions in all cases: 10 µM unless noted
# NCI-H23 lung = tested on: NCI-H23 lung
# NCI-H226 lung = tested on: NCI-H226 lung
# NCI-H322M lung = tested on: NCI-H322M lung
# HOP-62 NSCLC = tested on: HOP-62 NSCLC
# NCI-H460 lung = tested on: NCI-H460 lung
# HOP-92 NSCLC = tested on: HOP-92 NSCLC
# NCI-H522 lung = tested on: NCI-H522 lung
# A549/ATCC NSCLC = tested on: A549/ATCC NSCLC
# 786-0 renal = tested on: 786-0 renal
# COLO 205 colon = tested on: COLO 205 colon
# DU-145 prostate = tested on: DU-145 prostate
# K-562 leukemia = tested on: K-562 leukemia
# MALME-3M melanoma = tested on: MALME-3M melanoma
# MDA-MB-231 breast = tested on: MDA-MB-231 breast
# RXF 393 renal = tested on: RXF 393 renal
# SF-268 CNS = tested on: SF-268 CNS
# SF-295 CNS = tested on: SF-295 CNS
# SF-539 CNS = tested on: SF-539 CNS
# UACC-257 melanoma = tested on: UACC-257 melanoma
# M14 melanoma = tested on: M14 melanoma
SMILES,growth (NCI-H23 lung),growth (NCI-H226 lung),growth (NCI-H322M lung),growth (HOP-62 NSCLC),growth (NCI-H460 lung),growth (HOP-92 NSCLC),growth (NCI-H522 lung),growth (A549/ATCC NSCLC),growth (786-0 renal),growth (COLO 205 colon),growth (DU-145 prostate),growth (K-562 leukemia),growth (MALME-3M melanoma),growth (MDA-MB-231 breast),growth (RXF 393 renal),growth (SF-268 CNS),growth (SF-295 CNS),growth (SF-539 CNS),growth (UACC-257 melanoma),growth (M14 melanoma)
O=C(NCCNc1nccc(-c2c(-c3cccc(O)c3)nc3sccn23)n1)c1ccccc1O,57.4%,80.5%,72.3%,114%,57%,59.9%,29%,43.3%,64.6%,66.5%,67.2%,40.5%,14.6%,48.4%,50.9%,62.5%,46.4%,61.9%,14.8%,16.7%
CC(=O)N1N=C2N(Cc3ccccc3)C(=O)c3c(sc4c3CCCC4)N2C1c1cn(-c2ccccc2)nc1-c1ccc(Cl)cc1 (stereo not given),88.6%,91.9%,97.9%,98.6%,111%,81%,101%,95.9%,92.6%,101%,112%,93.4%,99.9%,99.1%,101%,100%,109%,92.6%,113%,100%
CN(CCNCc1ccccn1)CCNCc1ccccn1,18.2%,-63.6% (active),9.06% (active),4.07% (active),-7.2% (active),-7.3% (active),18.9%,0.123% (active),-3.78% (active),-5.61% (active),11.3%,2.92% (active),-21.8% (active),1.53% (active),-24.3% (active),20.3%,-6% (active),3.15% (active),-35.8% (active),-18.3% (active)
Cc1cc2nc(-c3c(N)ncc(C#N)c3-c3ccc(Cl)cc3)[nH]c2cc1C,50%,91.7%,81.1%,83.5%,43.2%,10.6%,41.2%,36.4%,75.1%,67.4%,31.9%,62.9%,63%,66.4%,70.9%,73.4%,58.3%,-9.94% (active),51.9%,53.7%
O=C(C[n+]1cccc(Br)c1)c1ccc2c(c1)CCCC2,92%,93.2%,101%,89%,105%,70.5%,80.5%,95.9%,88.3%,91.4%,110%,100%,96.6%,99.4%,117%,103%,104%,98.6%,112%,92.4%
COc1ccc(-c2nnc(SCC(=O)Nc3ccc(C(=O)/C=C/c4ccccc4)cc3)o2)cc1OC,88%,89%,90.8%,119%,103%,105%,91.4%,97.7%,101%,113%,96.7%,95.4%,104%,106%,99.8%,97.6%,104%,95.7%,105%,105%
CCCCCCCCCCCCCCCC(=O)NS(=O)(=O)OC[C@H]1O[C@@H](n2cnc3c(N)ncnc32)[C@H](O)[C@@H]1O,-39.5% (active),-65.1% (active),-46.2% (active),-25% (active),-10.1% (active),-65.7% (active),-33.3% (active),9.49% (active),-69.6% (active),-62.8% (active),-33.6% (active),8.9% (active),-51.6% (active),-25.6% (active),-83.4% (active),-42.6% (active),-34.6% (active),-69.4% (active),-20.7% (active),-68.2% (active)
